Our source for the z-score values is PubChem BioAssay.

The assay in a line: basal RPMI8226 mitochondrial membrane potential changes, profiling panel, cell-based, JC-1 fluorescence, 24 h, 100 nL compound (AID 1169). Further: test concentration not given here. Particulars: RPMI8226 myeloma, JC-1 mitochondrial potential fluorescence, higher = more signal.
The molecule `CO[C@H]1COC(=O)[C@@H]2CCCN2C(=O)CC=C[C@@H](C)[C@H](OC)COC(=O)CC=C[C@@H]1C` registered a z-score of -1.13.

Turning to `CC(C)CON=C1C[C@@H](O)[C@@H](O)[C@@H]2[C@@H]3C(=O)N([C@@H](C)c4ccccc4)C(=O)[C@@H]3CC[C@H]12`, the z-score was 0.53.

For `O=C1[C@H]2[C@H]3[C@H](O)[C@H](O)CC(=NOC[C@@H](O)COCc4ccco4)[C@@H]3CC[C@H]2C(=O)N1c1ccc(F)cc1F`, the z-score is -0.0126. In the case of `CO[C@@H]1COC(=O)CCC[C@@H](C)[C@H](OC)COC(=O)CCC[C@H]1C` it was 0.822. For `C=CC[C@@H]1C=C[C@H](ON=C[C@@H](OC)[C@H](C)C=CCC(=O)OC)[C@@H](CO)O1` the value was 0.461; for `CCCC[C@@H](O)C1=C(C)C[C@H]2C(=O)N(Cc3ccccc3)C(=O)[C@H]2[C@H]1CO`, -0.0812; for `CC(CCN1CCc2nc(-c3ccccc3)c(-c3ccccc3)cc2C1)=NO[C@H](C)c1cn([C@@H]2COC[C@H]2O)nn1`, -0.291. `CC(C)[C@H](NC(=O)OC(C)(C)C)[C@@H](O)CC(=O)OC(C)(C)C` yielded a z-score of 0.62. The molecule `CCOC(=O)C[C@H]1[C@H](OC(=O)c2ccc(C(=O)c3ccccc3)cc2)[C@@H](NC(=O)c2ccc(-c3ccccc3)cc2)c2cc(OCCCO)ccc2N1C(=O)c1ccc2ccccc2n1` had a z-score of 0.611. For `CCCNC(=O)OC[C@H]1O[C@H](CCON=C[C@@H](OC)[C@H](C)C=CCC(=O)OC)C=C[C@@H]1Oc1ccc(OC)cc1` the value was 0.0719; for `CCOC(=O)CCN1C(=O)[C@H]2[C@H]3[C@H](O)[C@H](O)CC(=NNC(=O)OCc4ccc(OC)cc4)[C@@H]3CC[C@H]2C1=O`, -0.91.

In turn, `COc1ccc(O[C@H]2C=C[C@@H](c3ccccc3)O[C@@H]2COC(=O)CCC(C)=NOC[C@@H](C)[C@H](OCc2ccccc2)C(C)C)cc1` registered a z-score of 0.815.

The molecule `O=C1[C@H]2[C@H]3[C@H](O)[C@H](O)CC(=NOCc4ccccc4)[C@H]3CC[C@H]2C(=O)N1C[C@@H]1CCCO1` yielded a z-score of -0.669. For the molecule `O=C1O[C@@H](c2ccccc2)[C@@H](c2ccccc2)N2[C@@H](c3ccc(OCCO)cc3)[C@]3(C(=O)Nc4ccc(C#CCCO)cc43)[C@@H](C(=O)N3CCCCCCC3)[C@H]12`, the z-score is -0.974. For `CCCCc1nc2c(c3c1C[C@H](C)OC3)CN(CCC(C)C)CC2` the value was -0.0883; for `O=C1C2=CC[C@H]3C(=O)N(Cc4ccc5c(c4)OCO5)C(=O)[C@H]3[C@H]2[C@H](O)[C@@H]2O[C@H]12`, -0.223.

Consider `O=C1CCCC=C1C(O)CCOCc1ccccc1` (stereo unspecified), for which the z-score is 0.215.

Consider `COCCCNC(=O)[C@]1(CCC(=O)OC(C)(C)C)N=C(c2ccc(OCCCO)cc2)O[C@@H]1c1ccccc1N=[N+]=[N-]`, for which the z-score is -0.69. The molecule `COC(=O)[C@@H]1CCCN1C(=O)[C@@H](C)CO` gave a z-score of -0.157.

On to `COc1ccc([Si](C)(C)[C@H]2[C@H](CCO)O[C@@]3(C(=O)N(Cc4cccc(NC(=O)[C@H](C)O)c4)c4ccccc43)[C@@H]2C)cc1`, for which the z-score is -1.02. Molecule `CCOC(=O)CCN1C(=O)[C@H]2[C@H]3[C@H](O)[C@H](O)CC(=NOC[C@@H](O)COCc4ccco4)[C@@H]3CC[C@H]2C1=O` showed a z-score of -0.393. In the case of `CC(CCN1CCCCc2nc(C)c(C)cc21)=NOC(C)CN1CCCCc2nc(C)c(C)cc21` (stereo unspecified) it was 0.308; in that of `COCCOC(=O)N1C(=O)[C@@]2(c3cc(C#CC4(O)CCCCCC4)ccc31)[C@H](c1ccc(OCCO)cc1)N1[C@H](c3ccccc3)[C@H](c3ccccc3)OC(=O)[C@H]1[C@@H]2C(=O)NC[C@H](O)c1ccccc1`, -0.924; in that of `CC(C)NC(=O)[C@@]1(C)c2ccccc2C(=O)N(Cc2cc(F)cc(C(F)(F)F)c2)[C@H]1c1ccc(CO)cc1`, 0.102. With `O=C1[C@H]2[C@H]3[C@H](O)[C@H](O)CC(=NO[C@@H]4O[C@H](CO)[C@@H](O)[C@H](O)[C@H]4O)[C@H]3CC[C@H]2C(=O)N1Cc1ccc2c(c1)OCO2`, the z-score was -0.0781.

In turn, `O=C1[C@H]2[C@H]3[C@H](O)[C@H](O)CC(=NOCc4ccccc4)[C@H]3CC[C@H]2C(=O)N1c1cccc(Oc2ccccc2)c1` came in with a z-score of 0.341. For `C[C@H](c1ccccc1)N1C(=O)[C@H]2[C@@H]3C(=CC[C@H]2C1=O)C(=O)[C@H]1O[C@H]1[C@H]3O` the value was -1.03; for `Cc1cc2c(nc1C)CCCN2CC(C)ON=C1[C@H]2CCn3c(=O)n(-c4ccccc4)c(=O)n3[C@H]2[C@H](O)[C@@H]2O[C@H]12` (stereo partly specified), 0.477; for `C#CCCCON=C1C[C@@H](O)[C@@H](O)[C@@H]2[C@@H]3C(=O)N([C@@H](C)c4ccccc4)C(=O)[C@@H]3CC[C@H]12`, 0.234.

Molecule `CCOC(=O)[C@H](Cc1ccccc1)NC(=O)CCC1CC(OC(=O)NCc2ccc3c(c2)OCO3)CC2(CCCC(COC(=O)NCC(c3ccccc3)c3ccccc3)O2)O1` (stereo partly specified) gave a z-score of -0.77.

The molecule `COCCCNC(=O)[C@@]1(C)c2ccccc2C(=O)N(Cc2ccc(OC(F)(F)F)cc2)[C@H]1c1ccc(CO)cc1` showed a z-score of -0.68. On to `CC(=O)O[C@H]1C2=C(C(=O)[C@@H]3O[C@@H]31)[C@H]1C(C)O[C@@H]2[C@@]23C(=O)[C@@H]4O[C@@H]4[C@@H](O)C2=CO[C@H](C)[C@@H]13` (stereo partly specified), for which the z-score stood at 0.151.

`COCCOC(=O)N1C(=O)[C@@]2(c3cc(C#CCNC(N)=O)ccc31)[C@H](c1ccc(O)cc1)N1[C@H](c3ccccc3)[C@H](c3ccccc3)OC(=O)[C@H]1[C@@H]2C(=O)N1CCCCCCC1` came in with a z-score of 0.399. In turn, `CC(=O)OC[C@H]1O[C@H](CCON=C(C)CCC(=O)OC[C@H]2O[C@H](C#Cc3ccccc3)C=C[C@@H]2Oc2ccc(C)cc2)C=C[C@@H]1OC(C)=O` registered a z-score of -0.199.

Regarding `O=C1[C@H]2[C@H]3[C@H](O)[C@H](O)CC(=NOC[C@@H](O)COCc4ccco4)[C@H]3CC[C@H]2C(=O)N1c1cccc(Oc2ccccc2)c1`, the z-score came out at 0.682. For `CC(C)(C)N1C(=O)[C@H]2[C@H]3[C@H](O)[C@H](O)CC(=NO[C@@H]4O[C@H](CO)[C@@H](O)[C@H](O)[C@H]4O)[C@@H]3CC[C@H]2C1=O` the value was -0.018.
